# Laboratory results reported in PubChem BioAssay (EPA / NIEHS).
# Calls of active or inactive are those of the source. The calls were made as follows: active = hit-call score of the fitted dose curve at least 0.9, where 1 is the maximum; inactive = score below 0.9.
# Tests used:
# Conditions in all cases: mRNA level, 48 h; actives raise or lower the signal
# [1] = read-out: adenosine kinase (ADK) gene, ADK (gene 132); test: LTEA_HepaRG_ADK: Life Technologies and Expression Analysis (LTEA) Assay for adenosine kinase (ADK) gene using HepaRG (AID 2283471)
# Summary of the method: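 ADK expression quantified by qRT-PCR, normalised to three housekeeping genes, after 48 h exposure of HepaRG cells to eight concentrations (top 100 uM, half-log steps, duplicate, 0.5% DMSO). Up- or down-regulation fitted relative to vehicle.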
# [2] = read-out: Alpha-fetoprotein (AFP) gene, AFP (gene 174); test: LTEA_HepaRG_AFP: Life Technologies and Expression Analysis (LTEA) Assay for Alpha-fetoprotein (AFP) gene using HepaRG (AID 2283472)
# Summary of the method: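 Chemicals were tested on differentiated HepaRG cells for 48 hours at eight concentrations up to 100 uM, with 0.5% DMSO as vehicle. AFP expression was then quantified by qRT-PCR and analyzed for gain or loss relative to DMSO.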
# BCL2L11 (gene 10018) = test: LTEA_HepaRG_BCL2L11: Life Technologies and Expression Analysis (LTEA) Assay for Bcl-2 (BCL2L11) gene using HepaRG (AID 2283473)
# Summary of the method: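 BCL2L11 transcript levels are measured by Fluidigm qRT-PCR, normalized to three housekeeping genes. HepaRG cultures were plated 48 h, then treated 48 h with test chemical (top 100 uM, half-log, 0.5% DMSO vehicle); curves were fitted bidirectionally against DMSO.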
# [3] = read-out: Apolipoprotein A-V (APOA5) gene, APOA5 (gene 116519); test: LTEA_HepaRG_APOA5: Life Technologies and Expression Analysis (LTEA) Assay for Apolipoprotein A-V (APOA5) gene using HepaRG (AID 2283474)
# Summary of the method: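 APOA5 transcript levels were quantified by qRT-PCR, normalized to three housekeeping genes, after 48 h chemical treatment of HepaRG cells (8 points, 100 uM maximum, half-log steps, 0.5% DMSO). Curves fitted in both directions against vehicle.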
# [4] = read-out: Apoptosis regulator Bcl-2 (Homo sapiens) (UniProt P10415); test: LTEA_HepaRG_BCL2: Life Technologies and Expression Analysis (LTEA) Assay for Bcl-2 gene using HepaRG (AID 2283475)
# Summary of the method: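 Plated human HepaRG cells are exposed to test chemicals for 48 h across eight concentrations from 100 uM downward in half-log steps (0.5% DMSO). BCL2 expression is then measured by qRT-PCR with housekeeping normalisation and fitted bidirectionally against vehicle.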
# [5] = read-out: Bcl-2 (BID) gene, BID (gene 637); test: LTEA_HepaRG_BID: Life Technologies and Expression Analysis (LTEA) Assay for Bcl-2 (BID) gene using HepaRG (AID 2283476)
# Summary of the method: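 Cells are plated, cultured 48 h, switched to serum-free induction medium, then dosed 48 h (100 uM top, half-log steps, 0.5% DMSO). RNA is isolated and BID expression read by qRT-PCR.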
# Caspase-3 (Homo sapiens) = Caspase-3 (Homo sapiens) (UniProt P42574); test: LTEA_HepaRG_CASP3: Life Technologies and Expression Analysis (LTEA) Assay for cysteine-aspartic acid protease (CASP3) using HepaRG (AID 2283477)
# Chain of Caspase-3 (Homo sapiens) (P42574 whole entry, looked up): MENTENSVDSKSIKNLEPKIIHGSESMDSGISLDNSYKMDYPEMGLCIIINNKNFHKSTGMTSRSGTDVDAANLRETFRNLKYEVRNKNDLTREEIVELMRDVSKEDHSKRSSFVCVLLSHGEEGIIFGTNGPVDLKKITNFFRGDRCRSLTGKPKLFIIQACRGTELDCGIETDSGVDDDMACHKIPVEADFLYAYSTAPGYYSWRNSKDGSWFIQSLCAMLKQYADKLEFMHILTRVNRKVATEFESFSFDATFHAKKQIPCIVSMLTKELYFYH
# Summary of the method: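 Expression of CASP3 was quantified by TaqMan qRT-PCR against three housekeeping genes (ACTB, GAPDH, POLR2A), bidirectionally versus 0.5% DMSO. HepaRG cultures received compounds in duplicate, top 100 uM with half-log steps, for 48 h in serum-free induction medium.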
# [6] = read-out: Cytochrome P450 (CYP24A1), CYP24A1 (gene 1591); test: LTEA_HepaRG_CYP24A1: Life Technologies and Expression Analysis (LTEA) Assay for Cytochrome P450 (CYP24A1) using HepaRG (AID 2283478)
# Summary of the method: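 mRNA of CYP24A1 quantified by TaqMan qRT-PCR (ACTB/GAPDH/POLR2A normalization) after 48 h chemical exposure of HepaRG cells, top concentration 100 uM, half-log steps, 0.5% DMSO vehicle, duplicates. Curves fitted bidirectionally against DMSO baseline.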
# [7] = read-out: Cytochrome P450 (CYP1A2), CYP1A2 (gene 1544); test: LTEA_HepaRG_CYP1A2: Life Technologies and Expression Analysis (LTEA) Assay for Cytochrome P450 (CYP1A2) using HepaRG (AID 2283479)
# Summary of the method: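 CYP1A2 transcript measured by TaqMan qRT-PCR against three housekeeping genes after 48-hour chemical exposure of HepaRG cells. Eight-point half-log series topping at 100 uM in 0.5% DMSO, duplicates; gain or loss fitted relative to vehicle.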
# [8] = read-out: cysteine-aspartic acid protease (CASP8), CASP8 (gene 841); test: LTEA_HepaRG_CASP8: Life Technologies and Expression Analysis (LTEA) Assay for cysteine-aspartic acid protease (CASP8) using HepaRG (AID 2283480)
# Summary of the method: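 CASP8 transcript measured by TaqMan qRT-PCR with ACTB/GAPDH/POLR2A normalization, after 48 h chemical exposure of HepaRG cells in serum-free induction medium. Eight concentrations, top 100 uM, half-log steps, 0.5% DMSO vehicle; fits in both directions versus DMSO.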
# [9] = read-out: Cytochrome P450 (CYP2B6), CYP2B6 (gene 1555); test: LTEA_HepaRG_CYP2B6: Life Technologies and Expression Analysis (LTEA) Assay for Cytochrome P450 (CYP2B6) using HepaRG (AID 2283481)
# Summary of the method: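 CYP2B6 transcript level quantified by qRT-PCR against three housekeeping genes, fitted bidirectionally relative to DMSO. HepaRG cultures received chemicals for 48 h, 8-point half-log series from 100 uM in 0.5% DMSO, duplicate wells, serum-free induction medium.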
# [10] = read-out: Cytochrome P450 2C19 (Homo sapiens) (UniProt P33261); test: LTEA_HepaRG_CYP2C19: Life Technologies and Expression Analysis (LTEA) Assay for CYP2C19 using HepaRG (AID 2283482)
# Summary of the method: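 CYP2C19 transcript levels by qRT-PCR, normalized to three housekeeping genes, in HepaRG cells after 48 h chemical exposure. Eight-point half-log series topping at 100 uM, 0.5% DMSO vehicle. Increases and decreases both fitted against DMSO.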
# CYP2C8 (gene 1558) = test: LTEA_HepaRG_CYP2C8: Life Technologies and Expression Analysis (LTEA) Assay for CYP2C8 using HepaRG (AID 2283483)
# Summary of the method: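 CYP2C8 expression measured by TaqMan qRT-PCR and normalized to three housekeeping genes. HepaRG cultures were treated for 48 h with an eight-point half-log series topping at 100 uM, vehicle 0.5% DMSO, duplicates; fitted both directions against DMSO.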
# CYP2C9 (gene 1559) = test: LTEA_HepaRG_CYP2C9: Life Technologies and Expression Analysis (LTEA) Assay for CYP2C9 using HepaRG (AID 2283484)
# Summary of the method: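 CYP2C9 transcript level, quantified by TaqMan qRT-PCR against three housekeeping genes, was fitted bidirectionally relative to 0.5% DMSO. HepaRG cultures were treated 48 h, in duplicate, at eight half-log concentrations topping at 100 uM.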
# CYP2E1 (gene 1571) = test: LTEA_HepaRG_CYP2E1: Life Technologies and Expression Analysis (LTEA) Assay for CYP2E1 using HepaRG (AID 2283485)
# Summary of the method: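 Readout is qRT-PCR of CYP2E1 mRNA, normalized to three housekeeping genes and fitted bidirectionally against 0.5% DMSO. HepaRG cells were dosed 48 h at eight concentrations, highest 100 uM with half-log dilutions.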
# CYP4A11 (gene 1579) = test: LTEA_HepaRG_CYP4A11: Life Technologies and Expression Analysis (LTEA) Assay for CYP4A11 using HepaRG (AID 2283486)
# Summary of the method: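 Readout is CYP4A11 transcript level by qRT-PCR, normalized to three housekeeping genes and fitted bidirectionally against 0.5% DMSO. Human HepaRG cells were treated 48 h, in duplicate, with an 8-point half-log series topping at 100 uM.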
# [11] = read-out: Cytochrome P450 3A4 (Homo sapiens) (UniProt P08684); test: LTEA_HepaRG_CYP3A4: Life Technologies and Expression Analysis (LTEA) Assay for CYP3A4 using HepaRG (AID 2283487)
# Summary of the method: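 Differentiated HepaRG cells, plated 48 h, then dosed 48 h in serum-free induction medium with 0.5% DMSO, 8 half-log concentrations up to 100 uM, duplicate. CYP3A4 mRNA by qRT-PCR, normalized to ACTB/GAPDH/POLR2A; bidirectional fit versus DMSO.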
# [12] = read-out: DNA damage-inducible transcript 3 (DDIT3), DDIT3 (gene 1649); test: LTEA_HepaRG_DDIT3: Life Technologies and Expression Analysis (LTEA) Assay for DNA damage-inducible transcript 3 (DDIT3) using HepaRG (AID 2283488)
# Summary of the method: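 Cells are human HepaRG liver cells treated for 48 h with eight half-log concentrations up to 100 uM in 0.5% DMSO. Transcript levels come from qRT-PCR normalized to three housekeeping genes, with activity fitted in both directions relative to vehicle.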
# [13] = read-out: Pro-epidermal growth factor (Homo sapiens) (UniProt P01133); test: LTEA_HepaRG_EGF: Life Technologies and Expression Analysis (LTEA) Assay for Epidermal growth factor (EGF) using HepaRG (AID 2283489)
# Summary of the method: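 EGF transcript measured by Fluidigm TaqMan qRT-PCR with three housekeeping genes for normalization, 48 h after dosing HepaRG cultures in duplicate (top 100 uM, half-log steps, 0.5% DMSO vehicle). Gain or loss relative to DMSO fitted.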
# [14] = read-out: Early growth response protein 1 (EGR1) transcription factor, EGR1 (gene 1958); test: LTEA_HepaRG_EGR1: Life Technologies and Expression Analysis (LTEA) Assay for Early growth response protein 1 (EGR1) transcription factor using HepaRG (AID 2283490)
# Summary of the method: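 EGR1 transcript levels quantified by qRT-PCR (Fluidigm arrays) against three housekeeping genes after 48 h chemical exposure of HepaRG cells. Eight-point half-log series topping at 100 uM, 0.5% DMSO vehicle, analyzed for gain or loss.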
# Chain of Cytochrome P450 2C19 (Homo sapiens) (P33261 whole entry, looked up): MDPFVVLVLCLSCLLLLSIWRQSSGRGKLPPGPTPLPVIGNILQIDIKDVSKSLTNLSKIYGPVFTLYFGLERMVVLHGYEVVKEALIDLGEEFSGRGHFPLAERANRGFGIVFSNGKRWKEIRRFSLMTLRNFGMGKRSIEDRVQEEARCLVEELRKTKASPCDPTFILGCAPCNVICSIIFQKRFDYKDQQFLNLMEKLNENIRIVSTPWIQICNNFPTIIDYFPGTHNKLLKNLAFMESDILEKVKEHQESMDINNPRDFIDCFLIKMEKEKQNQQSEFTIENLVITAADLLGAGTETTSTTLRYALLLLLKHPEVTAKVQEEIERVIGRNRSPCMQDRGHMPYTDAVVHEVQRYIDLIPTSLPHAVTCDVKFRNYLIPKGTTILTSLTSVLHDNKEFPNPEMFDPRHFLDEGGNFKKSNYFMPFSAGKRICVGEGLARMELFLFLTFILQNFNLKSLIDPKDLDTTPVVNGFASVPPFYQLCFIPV
# Chain of Cytochrome P450 3A4 (Homo sapiens) (P08684 whole entry, looked up): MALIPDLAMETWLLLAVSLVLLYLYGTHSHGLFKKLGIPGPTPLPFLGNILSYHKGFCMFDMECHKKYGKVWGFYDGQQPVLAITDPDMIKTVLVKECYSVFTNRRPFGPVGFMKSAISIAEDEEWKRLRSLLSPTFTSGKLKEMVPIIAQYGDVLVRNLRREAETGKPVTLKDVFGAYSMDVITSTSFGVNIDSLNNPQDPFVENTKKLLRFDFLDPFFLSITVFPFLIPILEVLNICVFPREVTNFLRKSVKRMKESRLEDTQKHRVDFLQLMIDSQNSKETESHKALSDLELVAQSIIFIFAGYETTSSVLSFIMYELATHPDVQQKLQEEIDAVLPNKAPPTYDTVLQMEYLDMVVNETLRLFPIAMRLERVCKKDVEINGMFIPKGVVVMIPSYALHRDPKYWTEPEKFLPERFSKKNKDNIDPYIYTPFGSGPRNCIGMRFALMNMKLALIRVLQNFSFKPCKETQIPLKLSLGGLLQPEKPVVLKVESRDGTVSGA
# Chain of Apoptosis regulator Bcl-2 (Homo sapiens) (P10415 whole entry, looked up): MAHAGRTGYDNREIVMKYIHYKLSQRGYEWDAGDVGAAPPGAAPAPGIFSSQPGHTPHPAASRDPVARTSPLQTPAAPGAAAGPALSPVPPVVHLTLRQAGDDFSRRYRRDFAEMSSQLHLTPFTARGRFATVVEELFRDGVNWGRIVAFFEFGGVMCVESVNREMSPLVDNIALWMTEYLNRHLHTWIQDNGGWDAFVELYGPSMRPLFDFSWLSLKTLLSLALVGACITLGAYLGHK
SMILES,outcome [1],outcome [2],outcome (BCL2L11 (gene 10018)),outcome [3],outcome [4],outcome [5],outcome (Caspase-3 (Homo sapiens)),outcome [6],outcome [7],outcome [8],AC50 [9],outcome [10],outcome (CYP2C8 (gene 1558)),outcome (CYP2C9 (gene 1559)),outcome (CYP2E1 (gene 1571)),outcome (CYP4A11 (gene 1579)),outcome [11],outcome [12],outcome [13],outcome [14]
N#CCCCCC#N,inactive,inactive,inactive,inactive,inactive,inactive,inactive,inactive,inactive,inactive,50 µM (active),inactive,inactive,inactive,inactive,inactive,inactive,inactive,inactive,inactive
O=C(CCl)c1ccccc1,inactive,inactive,inactive,inactive,inactive,inactive,inactive,inactive,inactive,inactive,50 µM (active),inactive,inactive,inactive,inactive,inactive,inactive,inactive,inactive,inactive
